# Laboratory results from PubChem BioAssay (EPA / NIEHS).
# Several values for one entry are separate records, joined by “and”; a condition that tells them apart may be missing. Equal values may be shown once. Records with an inconclusive call do not appear. More than one record can exist for a structure, and the calls need not agree. Activity calls are given as the source filed them. How the source made its calls, unless noted: active means hit-call score of the fitted dose curve at least 0.9, where 1 is the maximum; inactive means score below 0.9.
# Key:
# [1] = CCTE_Mundy_HCI_Cortical_Synap_Neur_Matur_NeuriteCount: CCTE's Synaptogenesis and Neurite Maturation Assay in rat cortical cells for Neurite Count, Mundy Lab (AID 2284222);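 on outcome: exposure from day 7 to day 12 in vitro with readout at day 12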
# Summary of the method: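 Primary rat cortical cells were plated, treated with AraC at DIV 5, then exposed to chemicals from DIV 7 through DIV 12. After fixation and immunostaining for MAP2 and synaptophysin, imaging quantified neurites, with DMSO as the negative control.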
# [2] = CCTE_Mundy_HCI_Cortical_Synap_Neur_Matur_CellBodySpotCount: CCTE's Synaptogenesis and Neurite Maturation Assay in rat cortical cells for Cell Body Spot Count, Mundy Lab (AID 2284223)
# Summary of the method: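 High-content imaging counts synaptophysin puncta on neuronal cell bodies per neuron after MAP2/synaptophysin immunostaining. Rat primary cortical cells, glia arrested with AraC at DIV 5, were exposed DIV 7–12; signal decrease measured against DMSO.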
# [3] = CCTE_Mundy_HCI_hNP1_Pro_ResponderAvgInten: CCTE's Proliferation Assay in human neuroprogenitor cells, Mundy Lab (AID 2284224; active means hit-call score of the fitted dose curve at least 0.9, where 1 is the maximum;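 further: human neural progenitor cells hNP1 derived from WA09 embryonic stem cells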)
# Summary of the method: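 Proliferation read as average intensity of BrdU-positive cells, imaged at 26.25 h post-dosing: chemical exposure started after 40–44 h culture, BrdU during final 4 h, paraformaldehyde fixation. Positive-direction fit relative to DMSO.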
# [4] = CCTE_Mundy_HCI_hN2_NOG_NeuronCount: CCTE's Neurite Outgrowth Assay in human hN2 cells for Neuron Count, Mundy Lab (AID 2284221; active means hit-call score of the fitted dose curve at least 0.9, where 1 is the maximum)
# Summary of the method: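 Read-out is the number of betaIII-tubulin-positive neurons imaged by automated high-content analysis, with DMSO as negative control.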
# [5] = BSK_BT_PBMCCytotoxicity: PBMC Cytotoxicity Assessment in the BioMAP Diversity Plus: BT Assay (AID 2284225); conditions: primary human B cells with PBMC
# Summary of the method: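 Viability by Alamar Blue reduction (6 h, ex/em 546/580 nm) after 90 h culture of SEB/TSST-1-activated PBMC (20 ng/mL each) given compound 1 h before activation. DMSO served as baseline for curve fitting.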
# [6] = read-out: Secreted IgG (sIgG), gene 3500; experiment: BSK_BT_sIgG: BioMAP Diversity Plus: BT Assay for Secreted IgG (sIgG) Biomarker Activity (AID 2284226); conditions: primary human B cells with PBMC
# Summary of the method: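 Cells (B cells with peripheral blood mononuclear cells) are dosed, cultured 24 h, then supernatant IgG is measured by ELISA. DMSO serves as negative control; curves are fitted for signal increase.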
# [7] = BSK_BT_Bcell_Proliferation: Viability Assessment in the BioMAP Diversity Plus: BT Assay for B cell Proliferation (AID 2284227); conditions: primary human B cells with PBMC
# Summary of the method: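 Read-out is absorbance at 560 nm from sulforhodamine B staining of total protein, reflecting relative cell numbers in a human B cell and PBMC co-culture after 72 h of chemical exposure. Values were referenced to DMSO.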
# [8] = read-out: Interleukin 6 (IL6), IL6 (gene 3569); experiment: BSK_BT_xIL6: BioMAP Diversity Plus: BT Assay for Interleukin 6 (IL6) Biomarker Activity (AID 2284228); conditions: primary human B cells with PBMC
# Procedure: BSK_BT is a cell-based, multiplexed-readout assay that uses B cell and peripheral blood mononuclear cells, a human vascular primary cell co-culture, with measurements taken at 24 hours after chemical dosing in a microplate: 96-well plate.BSK_BT_xIL6 is an assay component measured in the BSK_BT assay. It measures secreted IL-6 related to regulation of gene expression using LumineX xMAP technology.Data from the assay component BSK_BT_xIL6 was analyzed at the endpoint, BSK_BT_xIL6, in the positive analysis fitting direction relative to DMSO as the negative control and baseline of activity. Using a type of cytokine quantitation reporter, gain or loss-of-signal activity can be used to understand protein changes. To generalize the intended target to other relatable targets, this assay endpoint is annotated to the 'cytokine' intended target family, where the subfamily is 'interleukins'.
# The levels of cell surface (or secreted, indicated by the prefix "s") biomarker endpoints were measured by ELISA. Overt cytotoxicity to cells in confluent adherent cultures (all systems other than the BT system) was assessed by measuring total protein levels using sulforhodamine B (SRB) staining in parallel cultures at the time of biomarker measurements, indicated as SRB endpoints. For proliferation assays for adherent cell types, individual cell types are cultured at sub-confluence and relative cell numbers quantified by SRB staining at time points optimized for each system (48 h: 3C and CASM3C systems; 72 h: BT and HDF3CGF systems; 96 h: SAg system). SRB was performed by staining cells with 0.1% SRB after fixation with 10% TCA and reading wells at 560 nm.Viability and proliferation of PBMC (T cells) was quantified by Alamar Blue reduction for the SAg and BT systems. […] Then, Alamar Blue (20 uL/well) (Invitrogen, Cat DAL1100) was added for 6 h, and the plates were read with a fluorescence microplate reader at 546/580 nm (excitation/emission). […] Plates were read after 6 h.
# [9] = read-out: Interleukin 17A (IL17A), IL17A (gene 3605); experiment: BSK_BT_xIL17A: BioMAP Diversity Plus: BT Assay for Interleukin 17A (IL17A) Biomarker Activity (AID 2284229); conditions: primary human B cells with PBMC
# Summary of the method: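 Luminex xMAP quantification of secreted IL-17A after 24 h chemical exposure of a primary human B cell/PBMC co-culture. Signal increases fitted relative to DMSO negative control.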
# [10] = read-out: Tumor necrosis factor (Homo sapiens) (UniProt P01375); experiment: BSK_BT_xTNFa: BioMAP Diversity Plus: BT Assay for Tumor necrosis factor alpha (TNF-alpha) Biomarker Activity (AID 2284230); conditions: primary human B cells with PBMC
# Summary of the method: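 Human primary co-culture of B cells and peripheral blood mononuclear cells; TNF-alpha in supernatant, 24 h post-dose, Luminex multiplex; DMSO = baseline.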
# Sequence of Tumor necrosis factor (Homo sapiens) (P01375 whole entry, looked up): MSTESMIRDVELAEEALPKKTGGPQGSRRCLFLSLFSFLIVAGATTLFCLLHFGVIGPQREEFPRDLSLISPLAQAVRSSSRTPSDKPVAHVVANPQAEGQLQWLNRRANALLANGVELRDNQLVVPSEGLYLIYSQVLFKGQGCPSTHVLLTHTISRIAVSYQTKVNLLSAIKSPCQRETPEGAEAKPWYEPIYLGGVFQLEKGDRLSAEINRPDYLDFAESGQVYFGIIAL
compound,measurement,setting,value
CC[C@H](C)[C@H]1O[C@]2(C=C[C@@H]1C)C[C@@H]1C[C@@H](C/C=C(\C)[C@@H](O[C@H]3C[C@H](OC)[C@@H](O[C@H]4C[C@H](OC)[C@@H](O)[C@H](C)O4)[C@H](C)O3)[C@@H](C)/C=C/C=C3\CO[C@@H]4[C@H](O)C(C)=C[C@@H](C(=O)O1)[C@]34O)O2 (tested in a mixture with another compound),AC50,[1],1.59 µM (active)
same,AC50,[2],1.75 µM (active)
same,AC50,[3],1.45 µM (active)
COP(=S)(OC)Oc1ccc([N+](=O)[O-])cc1,outcome,[1],inactive
same,outcome,[2],inactive
CC1(C)C(C=C(Cl)Cl)C1C(=O)OC(C#N)c1ccc(F)c(Oc2ccccc2)c1 (centres undefined),AC50,[1],73.6 µM (active)
same,outcome,[1],inactive
same,AC50,[2],87.1 µM (active)
same,outcome,[2],inactive
same,outcome,[3],inactive
COP(=O)(OC)OC=C(Cl)Cl,AC50,[4],0.355 µM (active)
same,outcome,[1],inactive
same,outcome,[2],inactive
same,outcome,[3],inactive
ClC1C(Cl)C(Cl)C(Cl)C(Cl)C1Cl (centres undefined),outcome,[5],inactive
same,AC50,[6],30.5 µM (active) and 21.1 µM (active)
same,AC50,[7],33.6 µM (active)
same,outcome,[7],inactive
same,outcome,[8],inactive
same,outcome,[9],inactive
same,AC50,[10],30.5 µM (active)
same,outcome,[10],inactive
CNC(=O)CSP(=S)(OC)OC,AC50,[1],50 µM (active)
same,outcome,[1],inactive
same,outcome,[2],inactive
same,outcome,[3],inactive
CCC(C)(C)C(=O)OC1=C(c2ccc(Cl)cc2Cl)C(=O)OC12CCCCC2,outcome,[1],inactive
same,outcome,[2],inactive
same,outcome,[3],inactive
O=C(O)COc1ccc(Cl)cc1Cl,outcome,[1],inactive
same,outcome,[3],inactive
O=S1OCC2C(CO1)C1(Cl)C(Cl)=C(Cl)C2(Cl)C1(Cl)Cl (centres undefined),outcome,[1],inactive
same,AC50,[2],23.4 µM (active)
same,AC50,[3],23 µM (active)
